Article PMC7862700, “An all-to-all approach to the identification of sequence-specific readers for epigenetic DNA modifications on cytosine”

How the values were obtained:
Test in all cases: DAPPL (digital affinity profiling via proximity ligation, sequencing); 10 mM Tris-HCl pH 7.5, 50 mM NaCl, 1 mM DTT, 4% glycerol, room temperature, 30 min; GST-TFs on glutathione beads, 16-mer random dsDNA library, 0.1% formaldehyde crosslink after washing; high values mean tight binding
[1] = biological target: T1, FLI1 (Homo sapiens, UniProt Q01543 1-452); conditions: protein: recombinant; tags: N-terminal GST; dsDNA, one strand shown
T1 sequence: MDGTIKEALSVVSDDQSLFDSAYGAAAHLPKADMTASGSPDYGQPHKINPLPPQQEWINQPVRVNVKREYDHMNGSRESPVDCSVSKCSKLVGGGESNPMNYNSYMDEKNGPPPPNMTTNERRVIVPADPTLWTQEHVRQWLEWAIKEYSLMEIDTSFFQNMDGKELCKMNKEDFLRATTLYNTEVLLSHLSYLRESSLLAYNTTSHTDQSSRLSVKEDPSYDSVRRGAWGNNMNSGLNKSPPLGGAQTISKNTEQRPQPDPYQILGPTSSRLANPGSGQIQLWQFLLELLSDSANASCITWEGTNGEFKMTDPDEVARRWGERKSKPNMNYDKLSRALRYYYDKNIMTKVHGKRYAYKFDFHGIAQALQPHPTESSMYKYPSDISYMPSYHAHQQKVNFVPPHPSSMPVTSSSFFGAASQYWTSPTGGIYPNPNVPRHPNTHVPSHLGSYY
Summary of the method: (§1)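 Pools were built from human transcription factors expressed in yeast as GST fusions, captured on glutathione beads and DNA-barcoded, along with a tag-only sample. Incubation with 200 nmole of a 16-mer random double-stranded DNA library lasted 30 min at room temperature in Tris/NaCl/DTT/glycerol buffer, and was followed by washing, 0.1% formaldehyde crosslinking, proximity ligation, PCR amplification and Illumina NextSeq500 sequencing. Binding signal is the quotient of each hexamer's read frequency for a factor and its frequency for the tag-only sample.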

[2] = biological target: T2, ELK1 (Homo sapiens, UniProt P19419 1-428); conditions: protein: recombinant; tags: N-terminal GST; dsDNA, one strand shown
T2 sequence: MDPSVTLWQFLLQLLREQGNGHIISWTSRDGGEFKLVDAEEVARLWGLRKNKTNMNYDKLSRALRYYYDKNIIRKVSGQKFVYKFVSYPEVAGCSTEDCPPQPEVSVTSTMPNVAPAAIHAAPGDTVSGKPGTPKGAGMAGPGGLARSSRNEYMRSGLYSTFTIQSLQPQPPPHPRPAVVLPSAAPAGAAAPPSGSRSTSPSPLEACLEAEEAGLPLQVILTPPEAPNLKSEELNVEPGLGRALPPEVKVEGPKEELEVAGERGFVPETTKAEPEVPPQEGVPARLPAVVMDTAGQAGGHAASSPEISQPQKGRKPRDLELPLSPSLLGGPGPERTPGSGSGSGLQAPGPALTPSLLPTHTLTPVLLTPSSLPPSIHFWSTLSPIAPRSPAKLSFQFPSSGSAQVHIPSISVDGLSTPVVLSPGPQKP
Summary of the method: as §1

[3] = biological target: T3, GABPA (Homo sapiens, UniProt Q06546 1-454); conditions: protein: recombinant; tags: N-terminal GST; dsDNA, one strand shown
T3 sequence: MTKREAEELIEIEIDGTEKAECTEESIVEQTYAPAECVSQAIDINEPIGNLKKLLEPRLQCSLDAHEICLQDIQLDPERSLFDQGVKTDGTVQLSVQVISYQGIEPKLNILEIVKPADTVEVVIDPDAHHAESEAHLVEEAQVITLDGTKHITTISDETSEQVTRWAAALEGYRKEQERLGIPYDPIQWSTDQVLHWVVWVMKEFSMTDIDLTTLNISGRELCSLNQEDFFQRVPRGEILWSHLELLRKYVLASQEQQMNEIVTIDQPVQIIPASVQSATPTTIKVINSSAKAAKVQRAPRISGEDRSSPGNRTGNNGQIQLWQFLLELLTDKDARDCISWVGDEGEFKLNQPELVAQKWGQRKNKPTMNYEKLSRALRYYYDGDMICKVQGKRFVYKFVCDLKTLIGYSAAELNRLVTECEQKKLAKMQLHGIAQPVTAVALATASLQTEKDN
Summary of the method: as §1

[4] = biological target: T4, ERG (Homo sapiens, UniProt P11308 1-479); conditions: protein: recombinant; tags: N-terminal GST; dsDNA, one strand shown
T4 sequence: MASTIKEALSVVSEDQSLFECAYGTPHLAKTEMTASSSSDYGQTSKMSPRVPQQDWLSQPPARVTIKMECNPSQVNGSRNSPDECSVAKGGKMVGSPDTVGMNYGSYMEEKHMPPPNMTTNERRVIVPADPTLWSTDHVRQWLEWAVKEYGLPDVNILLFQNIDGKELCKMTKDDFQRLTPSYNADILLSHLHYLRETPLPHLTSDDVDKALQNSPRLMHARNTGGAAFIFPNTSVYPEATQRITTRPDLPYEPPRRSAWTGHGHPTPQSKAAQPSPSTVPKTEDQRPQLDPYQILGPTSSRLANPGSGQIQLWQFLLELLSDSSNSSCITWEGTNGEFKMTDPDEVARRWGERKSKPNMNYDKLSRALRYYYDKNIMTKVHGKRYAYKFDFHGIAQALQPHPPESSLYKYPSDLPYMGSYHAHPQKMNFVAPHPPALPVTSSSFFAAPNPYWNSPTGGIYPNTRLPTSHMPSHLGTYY
Summary of the method: as §1

[5] = biological target: ELF1 (Homo sapiens, UniProt P32519 1-619); conditions: protein: recombinant; tags: N-terminal GST; dsDNA, one strand shown
ELF1, sequence (P32519 whole entry): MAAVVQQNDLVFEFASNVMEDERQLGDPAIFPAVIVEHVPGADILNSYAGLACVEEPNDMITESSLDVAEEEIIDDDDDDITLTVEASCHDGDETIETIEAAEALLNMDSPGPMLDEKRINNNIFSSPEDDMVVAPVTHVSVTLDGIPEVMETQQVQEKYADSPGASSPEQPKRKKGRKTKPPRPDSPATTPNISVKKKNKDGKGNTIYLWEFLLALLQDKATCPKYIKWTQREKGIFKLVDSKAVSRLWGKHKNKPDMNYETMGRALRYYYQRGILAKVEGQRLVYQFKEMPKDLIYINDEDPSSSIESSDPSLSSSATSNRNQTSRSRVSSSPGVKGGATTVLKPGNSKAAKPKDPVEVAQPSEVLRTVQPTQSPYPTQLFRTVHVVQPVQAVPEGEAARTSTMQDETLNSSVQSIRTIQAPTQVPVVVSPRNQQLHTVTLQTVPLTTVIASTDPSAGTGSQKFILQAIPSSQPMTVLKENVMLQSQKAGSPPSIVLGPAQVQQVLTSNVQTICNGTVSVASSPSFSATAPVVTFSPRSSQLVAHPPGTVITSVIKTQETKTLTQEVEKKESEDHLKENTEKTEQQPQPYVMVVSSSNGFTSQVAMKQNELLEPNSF
Summary of the method: as §1

[6] = biological target: T5, EHF (Homo sapiens, UniProt Q9NZC4 1-300); conditions: protein: recombinant; tags: N-terminal GST; dsDNA, one strand shown
T5 sequence: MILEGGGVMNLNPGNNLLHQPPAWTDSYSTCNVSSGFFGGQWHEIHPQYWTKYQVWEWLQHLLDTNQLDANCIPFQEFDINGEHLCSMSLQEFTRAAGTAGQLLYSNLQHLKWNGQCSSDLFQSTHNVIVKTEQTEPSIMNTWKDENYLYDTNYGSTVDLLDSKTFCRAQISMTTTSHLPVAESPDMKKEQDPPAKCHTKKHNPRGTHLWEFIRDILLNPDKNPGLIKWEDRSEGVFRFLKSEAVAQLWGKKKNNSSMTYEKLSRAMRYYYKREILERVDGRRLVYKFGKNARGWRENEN
Summary of the method: as §1

[7] = biological target: SPI1 (Homo sapiens, UniProt P17947 1-270); conditions: protein: recombinant; tags: N-terminal GST; dsDNA, one strand shown
Summary of the method: as §1

[8] = biological target: SPIB (Homo sapiens, UniProt Q01892 1-262); conditions: protein: recombinant; tags: N-terminal GST; dsDNA, one strand shown
SPIB, sequence (Q01892 whole entry): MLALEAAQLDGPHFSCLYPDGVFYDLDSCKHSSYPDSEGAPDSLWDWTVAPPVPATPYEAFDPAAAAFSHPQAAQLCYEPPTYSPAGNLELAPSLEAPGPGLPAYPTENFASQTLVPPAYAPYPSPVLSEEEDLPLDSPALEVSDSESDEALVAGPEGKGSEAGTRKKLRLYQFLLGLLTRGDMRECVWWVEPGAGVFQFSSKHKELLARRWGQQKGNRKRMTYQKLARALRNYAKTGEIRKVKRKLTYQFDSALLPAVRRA
Summary of the method: as §1

[9] = biological target: T6, FEV (Homo sapiens, UniProt Q99581 1-238); conditions: protein: recombinant; tags: N-terminal GST; dsDNA, one strand shown
T6 sequence: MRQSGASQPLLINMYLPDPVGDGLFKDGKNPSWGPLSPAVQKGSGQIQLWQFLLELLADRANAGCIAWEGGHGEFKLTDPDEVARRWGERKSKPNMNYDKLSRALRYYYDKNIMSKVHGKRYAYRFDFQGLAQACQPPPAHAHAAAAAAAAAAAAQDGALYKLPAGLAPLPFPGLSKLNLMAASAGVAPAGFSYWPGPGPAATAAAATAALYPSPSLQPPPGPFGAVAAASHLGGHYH
Summary of the method: as §1

[10] = biological target: ETV5 (Homo sapiens, UniProt P41161 1-510); conditions: protein: recombinant; tags: N-terminal GST; dsDNA, one strand shown
ETV5, sequence (P41161 whole entry): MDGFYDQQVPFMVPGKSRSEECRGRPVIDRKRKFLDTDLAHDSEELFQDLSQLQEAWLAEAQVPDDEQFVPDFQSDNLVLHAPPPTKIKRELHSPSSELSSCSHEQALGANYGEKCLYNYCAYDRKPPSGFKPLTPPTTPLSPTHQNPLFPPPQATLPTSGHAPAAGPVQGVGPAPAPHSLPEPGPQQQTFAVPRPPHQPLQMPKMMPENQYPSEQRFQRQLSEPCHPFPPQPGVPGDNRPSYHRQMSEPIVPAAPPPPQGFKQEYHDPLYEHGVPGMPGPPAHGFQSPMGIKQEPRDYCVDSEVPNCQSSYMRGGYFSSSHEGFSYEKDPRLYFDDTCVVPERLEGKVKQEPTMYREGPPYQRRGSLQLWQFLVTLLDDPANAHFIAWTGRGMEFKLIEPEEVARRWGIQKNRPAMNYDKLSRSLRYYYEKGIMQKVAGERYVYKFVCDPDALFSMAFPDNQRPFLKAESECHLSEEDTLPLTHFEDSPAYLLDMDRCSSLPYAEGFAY
Summary of the method: as §1

[11] = biological target: HSF1 (Homo sapiens, UniProt Q00613 1-529); conditions: protein: recombinant; tags: N-terminal GST; chain copies: 3; dsDNA, one strand shown
HSF1, sequence (Q00613 whole entry): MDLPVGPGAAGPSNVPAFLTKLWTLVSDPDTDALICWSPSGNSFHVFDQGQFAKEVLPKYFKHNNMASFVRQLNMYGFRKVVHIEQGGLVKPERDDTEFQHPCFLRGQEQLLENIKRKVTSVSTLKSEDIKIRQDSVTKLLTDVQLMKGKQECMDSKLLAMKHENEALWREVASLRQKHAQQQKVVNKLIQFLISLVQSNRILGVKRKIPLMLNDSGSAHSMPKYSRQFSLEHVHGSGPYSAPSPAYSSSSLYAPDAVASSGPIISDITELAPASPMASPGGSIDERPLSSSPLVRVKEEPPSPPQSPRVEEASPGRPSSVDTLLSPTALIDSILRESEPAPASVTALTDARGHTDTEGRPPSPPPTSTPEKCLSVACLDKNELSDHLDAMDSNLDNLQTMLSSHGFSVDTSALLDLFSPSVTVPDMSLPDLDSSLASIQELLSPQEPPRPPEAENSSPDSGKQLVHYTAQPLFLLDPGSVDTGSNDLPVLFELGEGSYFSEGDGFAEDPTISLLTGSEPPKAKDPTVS
Summary of the method: as §1

[12] = biological target: T7, SPIC (Homo sapiens, UniProt Q8N5J4 1-248); conditions: protein: recombinant; tags: N-terminal GST; dsDNA, one strand shown
T7 sequence: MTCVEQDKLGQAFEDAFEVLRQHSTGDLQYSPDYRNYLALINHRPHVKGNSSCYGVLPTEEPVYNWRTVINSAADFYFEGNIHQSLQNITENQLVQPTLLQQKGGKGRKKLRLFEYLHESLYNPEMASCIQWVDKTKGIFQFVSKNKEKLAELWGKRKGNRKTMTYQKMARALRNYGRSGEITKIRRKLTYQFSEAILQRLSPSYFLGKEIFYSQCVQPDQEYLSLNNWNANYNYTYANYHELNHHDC
Summary of the method: as §1

[13] = biological target: ELF4 (Homo sapiens, UniProt Q99607 1-663); conditions: protein: recombinant; tags: N-terminal GST; dsDNA, one strand shown
ELF4, sequence (Q99607 whole entry): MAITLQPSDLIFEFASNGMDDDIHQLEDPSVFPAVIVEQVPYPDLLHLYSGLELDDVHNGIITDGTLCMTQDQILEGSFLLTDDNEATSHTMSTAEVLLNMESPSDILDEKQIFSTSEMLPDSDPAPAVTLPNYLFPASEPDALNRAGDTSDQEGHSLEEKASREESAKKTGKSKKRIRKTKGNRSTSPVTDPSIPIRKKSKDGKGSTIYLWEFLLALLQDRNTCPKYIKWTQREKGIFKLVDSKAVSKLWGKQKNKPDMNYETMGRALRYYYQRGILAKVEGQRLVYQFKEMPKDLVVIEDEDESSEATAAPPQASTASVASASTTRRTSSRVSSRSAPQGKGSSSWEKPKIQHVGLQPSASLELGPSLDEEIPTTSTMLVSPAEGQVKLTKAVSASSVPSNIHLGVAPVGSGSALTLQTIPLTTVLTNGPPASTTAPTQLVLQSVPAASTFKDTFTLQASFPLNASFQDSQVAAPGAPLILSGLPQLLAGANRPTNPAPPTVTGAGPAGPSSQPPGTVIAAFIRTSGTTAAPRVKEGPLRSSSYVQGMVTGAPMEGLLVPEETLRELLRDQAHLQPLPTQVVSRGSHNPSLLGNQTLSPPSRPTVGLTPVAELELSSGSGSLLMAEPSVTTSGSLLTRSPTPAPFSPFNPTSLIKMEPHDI
Summary of the method: as §1

[14] = biological target: T8, ELK4 (Homo sapiens, UniProt P28324-2 1-405); conditions: protein: recombinant; tags: N-terminal GST; dsDNA, one strand shown
T8 sequence: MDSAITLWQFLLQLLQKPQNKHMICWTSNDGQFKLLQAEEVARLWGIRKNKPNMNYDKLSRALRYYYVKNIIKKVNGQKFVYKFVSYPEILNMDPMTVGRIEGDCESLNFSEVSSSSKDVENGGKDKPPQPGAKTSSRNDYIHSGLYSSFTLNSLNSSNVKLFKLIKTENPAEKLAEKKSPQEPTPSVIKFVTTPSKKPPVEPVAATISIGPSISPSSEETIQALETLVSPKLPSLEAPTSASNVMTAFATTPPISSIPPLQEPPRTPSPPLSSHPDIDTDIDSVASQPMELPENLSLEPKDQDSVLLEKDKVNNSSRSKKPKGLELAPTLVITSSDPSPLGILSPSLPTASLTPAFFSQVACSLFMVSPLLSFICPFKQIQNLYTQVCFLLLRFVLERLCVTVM
Summary of the method: as §1

[15] = biological target: T9, ETV2 (Homo sapiens, UniProt O00321 1-342); conditions: protein: recombinant; tags: N-terminal GST; dsDNA, one strand shown
T9 sequence: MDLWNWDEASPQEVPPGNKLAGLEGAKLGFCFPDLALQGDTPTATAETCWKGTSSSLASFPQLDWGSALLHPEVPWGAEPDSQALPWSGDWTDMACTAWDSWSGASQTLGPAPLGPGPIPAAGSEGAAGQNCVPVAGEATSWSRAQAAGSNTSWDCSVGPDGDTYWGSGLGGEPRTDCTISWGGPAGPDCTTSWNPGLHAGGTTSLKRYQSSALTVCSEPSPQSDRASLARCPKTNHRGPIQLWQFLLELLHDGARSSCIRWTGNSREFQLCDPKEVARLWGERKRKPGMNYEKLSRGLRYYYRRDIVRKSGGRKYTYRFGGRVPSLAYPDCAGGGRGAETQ
Summary of the method: as §1

[16] = biological target: T10, ELF3 (Homo sapiens, UniProt P78545 1-371); conditions: protein: recombinant; tags: N-terminal GST; dsDNA, one strand shown
T10 sequence: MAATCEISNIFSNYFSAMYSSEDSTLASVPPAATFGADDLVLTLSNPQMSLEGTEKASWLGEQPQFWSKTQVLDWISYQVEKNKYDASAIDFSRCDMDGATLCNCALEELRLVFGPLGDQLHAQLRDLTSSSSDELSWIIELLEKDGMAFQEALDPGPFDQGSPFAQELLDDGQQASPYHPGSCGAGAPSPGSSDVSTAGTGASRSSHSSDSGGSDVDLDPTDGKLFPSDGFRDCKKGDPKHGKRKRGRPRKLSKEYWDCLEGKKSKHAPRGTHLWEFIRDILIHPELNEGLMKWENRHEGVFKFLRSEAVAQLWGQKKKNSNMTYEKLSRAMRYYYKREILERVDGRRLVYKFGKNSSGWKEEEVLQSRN
Summary of the method: as §1

[17] = biological target: CRX (Homo sapiens, UniProt O43186 1-299); conditions: protein: recombinant; tags: N-terminal GST; dsDNA, one strand shown
CRX, sequence (O43186 whole entry): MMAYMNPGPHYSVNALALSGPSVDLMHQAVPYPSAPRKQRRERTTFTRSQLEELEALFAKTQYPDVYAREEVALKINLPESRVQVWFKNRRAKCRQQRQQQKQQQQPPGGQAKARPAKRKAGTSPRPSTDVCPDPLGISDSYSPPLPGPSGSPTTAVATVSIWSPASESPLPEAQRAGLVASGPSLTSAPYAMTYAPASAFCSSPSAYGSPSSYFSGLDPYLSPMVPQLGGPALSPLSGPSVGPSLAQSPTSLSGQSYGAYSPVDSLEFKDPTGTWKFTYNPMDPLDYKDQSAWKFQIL
Summary of the method: as §1

[18] = biological target: ETV1 (Homo sapiens, UniProt P50549 1-477); conditions: protein: recombinant; tags: N-terminal GST; dsDNA, one strand shown
ETV1, sequence (P50549 whole entry): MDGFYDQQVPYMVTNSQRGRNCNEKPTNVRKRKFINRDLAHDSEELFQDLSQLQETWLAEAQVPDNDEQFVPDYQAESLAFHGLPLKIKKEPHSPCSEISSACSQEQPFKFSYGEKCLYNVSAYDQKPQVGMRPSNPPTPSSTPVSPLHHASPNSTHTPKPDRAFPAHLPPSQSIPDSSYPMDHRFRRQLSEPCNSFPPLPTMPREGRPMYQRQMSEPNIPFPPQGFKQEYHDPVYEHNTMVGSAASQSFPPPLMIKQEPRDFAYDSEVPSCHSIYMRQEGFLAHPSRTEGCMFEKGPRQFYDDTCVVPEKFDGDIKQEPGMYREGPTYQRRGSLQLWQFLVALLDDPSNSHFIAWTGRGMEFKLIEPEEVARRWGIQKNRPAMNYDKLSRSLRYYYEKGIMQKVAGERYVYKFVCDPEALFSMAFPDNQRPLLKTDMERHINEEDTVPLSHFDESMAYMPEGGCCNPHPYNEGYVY
Summary of the method: as §1

TATCGC was tested, and the binding signal [1] was 1.13 fold enrichment (6-mer frequency, TF over GST control), the binding signal [2] was 1.16 fold enrichment (6-mer frequency, TF over GST control) and the binding signal [3] was 1.23 fold enrichment (6-mer frequency, TF over GST control). For the same sequence, the binding signal [4] was 1.15 fold enrichment (6-mer frequency, TF over GST control), the binding signal [5] was 1.16 fold enrichment (6-mer frequency, TF over GST control) and the binding signal [6] was 1.28 fold enrichment (6-mer frequency, TF over GST control). For the same sequence, the binding signal [7] was 1.08 fold enrichment (6-mer frequency, TF over GST control), the binding signal [8] was 1.16 fold enrichment (6-mer frequency, TF over GST control) and the binding signal [9] was 1.17 fold enrichment (6-mer frequency, TF over GST control). For the same sequence, the binding signal [10] was 1.13 fold enrichment (6-mer frequency, TF over GST control), the binding signal [11] was 1.22 fold enrichment (6-mer frequency, TF over GST control) and the binding signal [12] was 1.21 fold enrichment (6-mer frequency, TF over GST control). The binding signal [13] was 1.23 fold enrichment (6-mer frequency, TF over GST control), the binding signal [14] was 1.3 fold enrichment (6-mer frequency, TF over GST control) and the binding signal [15] was 1.07 fold enrichment (6-mer frequency, TF over GST control). For the same sequence, the binding signal [16] was 1.1 fold enrichment (6-mer frequency, TF over GST control), the binding signal [17] was 1.41 fold enrichment (6-mer frequency, TF over GST control) and the binding signal [18] was 1.22 fold enrichment (6-mer frequency, TF over GST control).
